Data as given in the supplement of paper PMC7724964.

Target: T1, CAPN2 513-700 EF-hand_8 (domain begin residue: 513, domain end residue: 700), P17655
T1 chain: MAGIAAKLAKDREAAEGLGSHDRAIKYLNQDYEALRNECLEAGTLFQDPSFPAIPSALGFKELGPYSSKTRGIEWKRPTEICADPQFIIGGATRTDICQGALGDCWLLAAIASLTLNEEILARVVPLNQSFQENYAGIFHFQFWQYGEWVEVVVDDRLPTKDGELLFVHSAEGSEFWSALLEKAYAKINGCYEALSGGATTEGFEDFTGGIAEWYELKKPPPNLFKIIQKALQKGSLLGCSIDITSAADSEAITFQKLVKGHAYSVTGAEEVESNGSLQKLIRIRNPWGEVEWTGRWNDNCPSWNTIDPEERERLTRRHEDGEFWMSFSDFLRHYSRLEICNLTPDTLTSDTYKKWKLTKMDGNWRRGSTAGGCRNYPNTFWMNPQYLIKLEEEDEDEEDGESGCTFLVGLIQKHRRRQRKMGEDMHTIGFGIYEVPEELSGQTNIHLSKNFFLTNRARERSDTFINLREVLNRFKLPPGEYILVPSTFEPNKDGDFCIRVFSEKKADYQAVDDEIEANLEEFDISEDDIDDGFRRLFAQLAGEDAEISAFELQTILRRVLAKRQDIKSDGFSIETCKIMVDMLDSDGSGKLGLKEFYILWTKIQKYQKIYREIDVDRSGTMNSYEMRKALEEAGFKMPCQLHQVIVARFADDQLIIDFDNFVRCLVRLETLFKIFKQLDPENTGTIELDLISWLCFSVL
Experiment: phage ELISA signal ratio (GST-PRM binding over GST background); higher = stronger binding of peptide-phage to the PRM
Method: (§1)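 Phage-displayed random hexadecapeptides (Cys-free, flanked by invariant Gly linkers, fused to the M13 P8 major coat protein) were selected over 5 rounds against GST-fused human PRM domains. Individual clones from rounds 4-5 were tested by phage ELISA, and positive clones binding the target but not GST were sequenced. Values are the ELISA signal ratio of target over background (GST); the background signal is given separately.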

Row | Binder | phage ELISA signal ratio
1 | GDWEWVERWLEMHLLE | 12.6

Target: T2, ARID4A 568-634 Tudor-knot (domain begin residue: 568, domain end residue: 634), P29374
T2 chain: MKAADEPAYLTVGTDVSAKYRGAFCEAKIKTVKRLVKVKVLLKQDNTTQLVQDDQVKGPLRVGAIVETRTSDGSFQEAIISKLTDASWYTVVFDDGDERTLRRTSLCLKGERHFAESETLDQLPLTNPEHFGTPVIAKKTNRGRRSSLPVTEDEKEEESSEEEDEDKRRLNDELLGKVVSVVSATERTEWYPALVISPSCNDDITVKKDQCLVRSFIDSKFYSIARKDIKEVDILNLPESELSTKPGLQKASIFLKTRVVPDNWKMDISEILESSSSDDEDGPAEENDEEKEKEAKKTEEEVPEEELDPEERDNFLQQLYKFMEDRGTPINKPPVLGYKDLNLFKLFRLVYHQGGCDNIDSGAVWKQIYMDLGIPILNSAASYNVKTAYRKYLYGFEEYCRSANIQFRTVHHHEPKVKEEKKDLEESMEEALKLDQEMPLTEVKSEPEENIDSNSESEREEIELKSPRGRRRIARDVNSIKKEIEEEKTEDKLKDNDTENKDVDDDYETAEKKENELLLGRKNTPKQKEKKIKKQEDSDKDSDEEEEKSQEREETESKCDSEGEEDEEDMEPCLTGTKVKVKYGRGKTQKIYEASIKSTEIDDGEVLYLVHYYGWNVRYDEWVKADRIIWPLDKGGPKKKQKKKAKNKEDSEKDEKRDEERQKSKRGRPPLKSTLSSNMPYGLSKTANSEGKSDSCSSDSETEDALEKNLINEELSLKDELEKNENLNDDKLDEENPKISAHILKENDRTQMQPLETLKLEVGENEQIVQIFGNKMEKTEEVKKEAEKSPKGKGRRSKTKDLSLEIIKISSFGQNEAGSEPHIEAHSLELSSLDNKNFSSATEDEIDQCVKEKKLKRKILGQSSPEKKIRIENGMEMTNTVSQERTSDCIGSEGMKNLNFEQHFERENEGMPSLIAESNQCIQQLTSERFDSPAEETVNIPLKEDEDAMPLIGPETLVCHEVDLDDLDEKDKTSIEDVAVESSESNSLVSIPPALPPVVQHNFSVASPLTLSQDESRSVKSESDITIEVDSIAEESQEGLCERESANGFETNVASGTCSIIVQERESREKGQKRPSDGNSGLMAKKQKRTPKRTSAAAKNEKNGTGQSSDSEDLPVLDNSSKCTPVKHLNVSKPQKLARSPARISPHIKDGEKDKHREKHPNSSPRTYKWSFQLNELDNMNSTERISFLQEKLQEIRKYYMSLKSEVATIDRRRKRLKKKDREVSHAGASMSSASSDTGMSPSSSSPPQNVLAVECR
Experiment: as above
Method: as §1

Row | Binder | phage ELISA signal ratio
2 | DGWGWDHIEIEMPYEE | 12.4
3 | WVMPGMEELNIFENMF | 3.49
4 | EQLEPWLMPGQSQLFG | 9.13
5 | GLDLDYWTMPGLETLL | 8.9

Target: T3, SND1 650-910 TUDOR+SNase (domain begin residue: 650, domain end residue: 910), Q7KZF4
T3 chain: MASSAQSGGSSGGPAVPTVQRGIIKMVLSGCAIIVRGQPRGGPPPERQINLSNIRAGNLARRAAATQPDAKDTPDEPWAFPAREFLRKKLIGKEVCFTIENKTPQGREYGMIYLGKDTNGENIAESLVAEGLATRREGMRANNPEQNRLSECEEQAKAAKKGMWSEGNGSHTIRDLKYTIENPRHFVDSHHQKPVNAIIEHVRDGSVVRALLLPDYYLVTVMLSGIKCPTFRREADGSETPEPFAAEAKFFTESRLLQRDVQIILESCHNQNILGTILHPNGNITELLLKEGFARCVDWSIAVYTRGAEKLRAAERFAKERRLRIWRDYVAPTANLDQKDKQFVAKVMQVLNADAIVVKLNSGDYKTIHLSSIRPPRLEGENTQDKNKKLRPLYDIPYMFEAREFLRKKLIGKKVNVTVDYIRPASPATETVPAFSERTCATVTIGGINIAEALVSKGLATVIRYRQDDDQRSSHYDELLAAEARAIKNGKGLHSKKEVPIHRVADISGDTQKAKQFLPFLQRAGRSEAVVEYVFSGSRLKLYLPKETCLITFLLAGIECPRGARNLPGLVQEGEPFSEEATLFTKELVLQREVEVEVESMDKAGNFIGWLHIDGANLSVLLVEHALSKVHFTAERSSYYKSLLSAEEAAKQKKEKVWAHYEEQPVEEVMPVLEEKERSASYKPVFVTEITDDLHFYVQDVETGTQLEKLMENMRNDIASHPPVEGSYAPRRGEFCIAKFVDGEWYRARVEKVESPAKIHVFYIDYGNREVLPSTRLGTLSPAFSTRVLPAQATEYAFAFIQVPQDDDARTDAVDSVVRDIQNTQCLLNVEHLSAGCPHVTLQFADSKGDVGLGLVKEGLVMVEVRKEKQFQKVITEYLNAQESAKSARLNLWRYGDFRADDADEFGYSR
Experiment: as above
Method: as §1

Row | Binder | phage ELISA signal ratio
6 | DGWGWDHIEIEMPYEE | 8.36

Target: T4, ARFGEF2 639-829 Sec7 (domain begin residue: 639, domain end residue: 829), Q9Y6D5
T4 chain: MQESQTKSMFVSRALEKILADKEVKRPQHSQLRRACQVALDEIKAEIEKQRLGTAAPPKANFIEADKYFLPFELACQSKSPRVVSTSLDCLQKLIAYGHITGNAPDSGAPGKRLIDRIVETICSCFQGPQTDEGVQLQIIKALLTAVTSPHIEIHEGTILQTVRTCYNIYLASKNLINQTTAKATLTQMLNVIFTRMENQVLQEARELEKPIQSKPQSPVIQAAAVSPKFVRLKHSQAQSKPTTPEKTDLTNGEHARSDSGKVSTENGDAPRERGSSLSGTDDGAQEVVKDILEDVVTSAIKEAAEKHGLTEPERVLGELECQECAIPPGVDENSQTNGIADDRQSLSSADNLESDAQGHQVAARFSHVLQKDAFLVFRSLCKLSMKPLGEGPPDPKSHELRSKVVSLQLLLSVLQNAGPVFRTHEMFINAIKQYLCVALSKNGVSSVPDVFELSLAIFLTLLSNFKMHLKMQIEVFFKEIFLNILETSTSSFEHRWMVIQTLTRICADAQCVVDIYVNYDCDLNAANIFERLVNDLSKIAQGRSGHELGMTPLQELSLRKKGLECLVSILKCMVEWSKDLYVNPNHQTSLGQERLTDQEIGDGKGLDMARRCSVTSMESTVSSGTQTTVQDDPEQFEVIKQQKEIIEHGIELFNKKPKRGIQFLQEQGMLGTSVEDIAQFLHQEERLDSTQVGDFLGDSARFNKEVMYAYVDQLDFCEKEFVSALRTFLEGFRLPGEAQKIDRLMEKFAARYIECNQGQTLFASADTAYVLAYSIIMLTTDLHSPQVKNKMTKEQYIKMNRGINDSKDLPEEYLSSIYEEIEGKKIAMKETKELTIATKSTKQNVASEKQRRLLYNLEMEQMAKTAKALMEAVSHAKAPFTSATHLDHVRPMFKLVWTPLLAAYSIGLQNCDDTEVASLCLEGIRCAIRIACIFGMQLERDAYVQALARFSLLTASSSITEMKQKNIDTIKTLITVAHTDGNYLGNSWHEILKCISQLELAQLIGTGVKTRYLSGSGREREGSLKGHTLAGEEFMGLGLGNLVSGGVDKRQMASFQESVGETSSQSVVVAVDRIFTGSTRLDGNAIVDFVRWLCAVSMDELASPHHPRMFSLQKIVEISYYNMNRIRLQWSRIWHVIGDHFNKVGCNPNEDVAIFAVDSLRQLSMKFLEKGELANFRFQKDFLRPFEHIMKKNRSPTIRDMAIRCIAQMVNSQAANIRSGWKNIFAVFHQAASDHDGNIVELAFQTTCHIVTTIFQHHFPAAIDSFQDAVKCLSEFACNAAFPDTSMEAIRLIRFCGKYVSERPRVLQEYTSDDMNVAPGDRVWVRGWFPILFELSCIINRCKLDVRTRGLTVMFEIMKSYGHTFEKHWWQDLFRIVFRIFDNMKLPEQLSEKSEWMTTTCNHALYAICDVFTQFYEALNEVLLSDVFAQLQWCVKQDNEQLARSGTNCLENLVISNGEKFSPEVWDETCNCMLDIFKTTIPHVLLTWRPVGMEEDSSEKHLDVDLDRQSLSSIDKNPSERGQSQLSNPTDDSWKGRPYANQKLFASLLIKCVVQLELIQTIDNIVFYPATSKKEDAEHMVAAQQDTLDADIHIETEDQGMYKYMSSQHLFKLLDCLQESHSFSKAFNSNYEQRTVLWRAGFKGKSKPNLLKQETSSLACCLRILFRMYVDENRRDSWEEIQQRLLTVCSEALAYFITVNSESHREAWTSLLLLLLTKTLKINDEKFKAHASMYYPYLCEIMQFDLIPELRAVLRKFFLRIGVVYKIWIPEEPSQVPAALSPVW
Experiment: as above
Method: as §1

Row | Binder | phage ELISA signal ratio
7 | LTREHVQWDGVMHWIM | 16.4

Target: T5, CAPNS1 1-268 EF-hand_8+EF-hand_5 (domain begin residue: 1, domain end residue: 268), P04632
T5 chain: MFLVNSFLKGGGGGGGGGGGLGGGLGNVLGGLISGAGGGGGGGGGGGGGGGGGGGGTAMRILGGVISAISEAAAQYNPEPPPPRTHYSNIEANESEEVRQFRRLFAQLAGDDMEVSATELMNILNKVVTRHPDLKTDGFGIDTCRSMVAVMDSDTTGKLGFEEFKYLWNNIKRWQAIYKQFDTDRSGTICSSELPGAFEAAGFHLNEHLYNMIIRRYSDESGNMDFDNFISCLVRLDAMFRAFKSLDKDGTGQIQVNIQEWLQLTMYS
Experiment: as above
Method: as §1

Row | Binder | phage ELISA signal ratio
8 | LHSNLEEWLLEDLMMW | 18.9
